Laboratory results published in article PMC4336329 (PLoS ONE, 2015).
Among all 310,000 compounds or so, about 14,000 (4.5%) showed an effect of 50% or more. Effects have a minus sign here. The entries come from a sample that favours strong results as a whole.

Molecular target: human ether-à-go-go-related gene (hERG) potassium channel (human, UniProt Q12809)
Assay: primary screen, population patch clamp on CHO cells stably expressing hERG; higher = less effect of the substance
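Further: peak tail current of the secondary pulse compared with the same well before compound.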

human ether-à-go-go-related gene (hERG) potassium channel, sequence (Q12809 whole entry, looked up): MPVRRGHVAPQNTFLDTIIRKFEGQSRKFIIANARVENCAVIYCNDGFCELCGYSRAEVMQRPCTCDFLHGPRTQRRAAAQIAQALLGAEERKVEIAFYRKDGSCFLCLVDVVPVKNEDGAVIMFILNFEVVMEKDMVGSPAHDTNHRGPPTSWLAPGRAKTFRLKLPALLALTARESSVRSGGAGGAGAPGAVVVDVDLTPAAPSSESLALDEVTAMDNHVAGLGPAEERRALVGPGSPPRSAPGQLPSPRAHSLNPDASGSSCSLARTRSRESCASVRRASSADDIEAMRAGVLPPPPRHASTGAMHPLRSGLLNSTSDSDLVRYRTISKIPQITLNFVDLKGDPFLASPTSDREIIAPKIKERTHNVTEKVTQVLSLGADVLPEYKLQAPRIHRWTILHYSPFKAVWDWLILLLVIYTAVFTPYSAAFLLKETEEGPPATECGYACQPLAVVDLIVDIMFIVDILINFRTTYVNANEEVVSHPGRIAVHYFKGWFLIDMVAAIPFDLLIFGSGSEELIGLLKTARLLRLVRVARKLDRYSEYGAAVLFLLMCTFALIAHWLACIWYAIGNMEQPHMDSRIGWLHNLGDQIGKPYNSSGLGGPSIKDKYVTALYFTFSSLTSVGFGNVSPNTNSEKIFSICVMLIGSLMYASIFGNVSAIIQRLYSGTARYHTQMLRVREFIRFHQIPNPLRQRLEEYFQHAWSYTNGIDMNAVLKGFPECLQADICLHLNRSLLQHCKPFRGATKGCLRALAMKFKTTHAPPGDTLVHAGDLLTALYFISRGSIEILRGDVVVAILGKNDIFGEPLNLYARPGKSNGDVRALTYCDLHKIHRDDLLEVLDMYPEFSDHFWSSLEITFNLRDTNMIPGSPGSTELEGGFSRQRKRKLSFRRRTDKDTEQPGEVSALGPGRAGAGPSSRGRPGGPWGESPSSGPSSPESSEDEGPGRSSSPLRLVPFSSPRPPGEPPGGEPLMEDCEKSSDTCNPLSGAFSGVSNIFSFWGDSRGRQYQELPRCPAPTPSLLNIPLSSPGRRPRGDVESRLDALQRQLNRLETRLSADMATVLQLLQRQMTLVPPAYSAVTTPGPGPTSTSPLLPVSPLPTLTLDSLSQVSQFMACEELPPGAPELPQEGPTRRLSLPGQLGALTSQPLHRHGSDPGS

Row | Structure (SMILES) | hERG current change (%, negative = inhibition) at 10uM [%]
1 | CCC(C)NC(=O)c1cnn2c1NC(c1cccs1)CC2C(F)(F)F (stereo not drawn) | -11.3
2 | Cc1ccc(-c2nc(-c3ccccn3)sc2CC(=O)O)cc1 | 2.76
3 | CC(=O)c1ccc(Oc2cc(C)nc(-n3nc(C)cc3C)n2)cc1 | -59.9
4 | Cc1ccc(/C=C/C(=O)OCC(=O)Nc2ccc3[nH]c(=O)[nH]c3c2)o1 | 2.52
5 | COc1cccc(OC)c1OCCN1CCN(C(c2ccccc2)c2ccccc2)CC1 | -72.7
6 | O=C(NCCOc1ccccc1)c1ccccc1SCC(=O)N1CCCC1 | 14.9
7 | O=C(O)/C=C/c1cn(-c2ccccc2)nc1-c1ccc2c(c1)OCCO2 | 10.1
8 | COc1ccc(C(=O)Nn2c(CC(C)C)nc3cc(Cl)ccc3c2=O)c(OC)c1 | 13.4
9 | N=c1c2c3c(sc2ncn1CCCN1CCOCC1)CCCCC3 | -51.2
10 | Cc1nc(N2CCN(c3ccccn3)CC2)c2c(C)c(C(=O)Nc3c(F)cc(F)cc3Br)sc2n1 | -14.4
11 | N#CC(C#N)=Cc1cccn1-c1ccc(C(=O)O)cc1 | 15.5
12 | Cc1ccc(NC(=O)CN2CCN(Cc3ccccc3)CC2)cc1F | -71.2
13 | Cc1nc(Br)c(Br)c(C)c1Br | 14.4
14 | COc1ccc(-c2nnc(SCC(=O)NCC3CCCO3)n2C)cc1 (stereo not drawn) | 9.8
15 | CCc1cccc(CC)c1NC(=O)C1CCN(C(=O)c2ccco2)CC1 | 2.93
16 | COc1ccc2cc(CN(CCCN3CCOCC3)Cc3nnnn3C3CCCCC3)c(=O)[nH]c2c1 | -26.5
17 | COC(=O)c1ccc(N2CCN(S(=O)(=O)c3ccccc3)CC2)c([N+](=O)[O-])c1 | -14.1
18 | O=C(CSc1nnc(-c2ccc(OC(F)F)cc2)o1)N1CCOCC1 | -57
19 | CN(Cc1cccc(F)c1)C(=O)c1cc(S(=O)(=O)N2CCOCC2)ccc1N1CCCC1 | -24.5
20 | Cc1ccc(-c2nc(N)n(S(C)(=O)=O)n2)cc1 | 7.05
21 | CC1=C(C(=O)N2CCCC(C(=O)c3cccc(C(F)(F)F)c3)C2)OCCO1 (stereo not drawn) | 2.26
22 | O=C(O)C1CCN1C1CCCCC1 (stereo not drawn) | 5.54
23 | CC(C)Cn1c(NCCN(C)C)nc2c1c(=O)[nH]c(=O)n2C | 10.1

Row | Structure (SMILES) | hERG current change (%, negative = inhibition) at 10uM [%]
24 | Cc1cccc(CN2CCC(C(=O)Nc3cccc(-c4cscn4)c3)CC2)n1 | -48.2
25 | COc1ccccc1NC(=S)N1CCc2cc(OC)c(OC)cc2C1 | -0.62
26 | COc1ccc(-c2cc(C(F)(F)F)nc(SCC(=O)N(C)Cc3cnn(C)c3C)n2)cc1OC | -42.4
27 | COc1ccc(NC(=O)c2ccc(S(=O)(=O)N3CCCC3)cc2)cc1OC | -158
28 | CCOc1ccccc1N1CCN(C(=S)Nc2ccc(S(=O)(=O)Nc3ncccn3)cc2)CC1 | -3.73
29 | CCCNC(=O)C1(CC2CC(c3ccccc3)=NO2)CCN(C(=O)CCCCCBr)CC1 (stereo not drawn) | -50
30 | CCOc1ccc(NC(=O)CN(C)C(=O)c2ccccc2Cc2ccccc2)cc1OCC | -14
31 | COc1ccccc1N(C(=O)c1snc(C(N)=O)c1N)C(C(=O)NC1CCCC1)c1ccco1 (stereo not drawn) | -35.4
32 | COc1ccccc1OCC(=O)OCC(=O)Nc1ncc(Cl)cc1Cl | 12.8
33 | CCCCCOP(=O)(OCCCCC)C1(NS(=O)(=O)c2ccccc2)C=CC(=O)c2ccccc21 (stereo not drawn) | 9.76
34 | CCc1cc(=O)oc2c(C)c(O)c(CN3CCCCC3)cc12 | -0.833
35 | CCCCCC(=O)N1CCN(CCN=CC2=C(O)CC(c3ccc(OC)c(OC)c3)CC2=O)CC1 (stereo not drawn) | -78.8
36 | c1ccc(N(c2ccccc2)c2nc(-n3ccnc3)nc(-n3ccnc3)n2)cc1 | -24.2
37 | CCCc1cc(=O)oc2cc(OCC(=O)NCCCN3CCOCC3)c(Cl)cc12 | -73
38 | N=c1c(S(=O)(=O)c2ccc(Br)cc2)cc2c(=O)n3ccccc3nc2n1C1CCCCC1 | 22.8
39 | CCCNC(=O)c1nn2cc(Br)cnc2c1Br | -69.2
40 | CCN(CC)S(=O)(=O)c1cc(-c2nn(C)c(=O)c3ccccc23)ccc1C | -53.5
41 | CN1CCN(c2ccc(S(C)(=O)=O)cc2[N+](=O)[O-])CC1 | -2.78
42 | CCOP(=S)(OCC)SCC(=O)NC(C(=O)O)C(C)C (stereo not drawn) | 7.13
43 | O=C(O)C1OC(C(=O)O)C2C1C(F)(F)C2(F)F (stereo not drawn) | 14.3
44 | COc1ccccc1NC(=O)Nc1nn(C)c2cccc(N(C)C)c12 | 11
45 | Cn1nc(C(=O)N2CCN(c3ccccc3)CC2)c2c1-c1ccccc1S(=O)(=O)C2 | -40.9
46 | Cn1cnnc1SCC(=O)Nc1ccccc1Sc1ccccc1 | -16.7

Row | Structure (SMILES) | hERG current change (%, negative = inhibition) at 10uM [%]
47 | O=C(COc1ccccc1)NCC(c1ccco1)N1CCN(c2ccc(F)cc2)CC1 (stereo not drawn) | -41
48 | COc1ccc(/C=C/C(=O)Nc2nc(N)n(-c3ccccc3)n2)cc1 | -53
49 | Cc1sc2nc(CSc3ncn[nH]3)[nH]c(=O)c2c1C | 33.7
50 | CCOC(=O)C1CCN(C(=O)C2CCCN(S(=O)(=O)c3ccc(OCC)c(Cl)c3)C2)CC1 (stereo not drawn) | -40.8
51 | Cc1ccc(O)c(-c2cc(C(=O)Nc3c(C)n(C)n(-c4ccccc4)c3=O)[nH]n2)c1 | 8.4
52 | CCCCC(=O)N1CCN(c2nc3ccc(OCC)cc3s2)CC1 | -35.5
53 | CCNC(=O)c1ccccc1NC(=O)c1cccc(S(=O)(=O)N2CCOCC2)c1 | -71.5
54 | Cc1cc(C)c2c(N)c(S(=O)(=O)Cc3ccccc3)sc2n1 | -33.3
55 | CC(=O)Nc1ccc(S(=O)(=O)N2CCCC(C(=O)N3CCN(c4ccccc4)CC3)C2)cc1 (stereo not drawn) | -50.9
56 | Cc1ccc(C(=O)N(C)CC(=O)Nc2cccc(C)c2C)o1 | 9.83
57 | COc1ccccc1OCc1ccc(C(=O)c2ccccc2)cc1 | 17.1
58 | O=C(CN1CCNCC1)Nc1ccccc1Cl | -2.06
59 | CC1=CC(C)(C)N(C(=O)c2ccccc2)c2ccccc21 | -8.02
60 | O=C(CN(c1ccc(F)cc1)S(=O)(=O)c1ccc2c(c1)OCCO2)Nc1ccc2c(c1)OCO2 | 14.4
61 | COc1ccc(CN2CCN(C(C)C(=O)N3CCc4ccccc43)CC2)cc1OC (stereo not drawn) | -74
62 | CC(C)CNC(=O)c1ccccc1-c1ccccc1C(=O)O | 19.5
63 | O=C(c1cccs1)N1CCCC(N2CCN(c3ccc(F)cc3)CC2)C1 (stereo not drawn) | -65.7
64 | COCCCNCCCCOc1ccc(Br)cc1C.O=C(O)C(=O)O | -64.6
65 | Cc1ccc(-c2nc3ccc([N+](=O)[O-])cc3[nH]2)cc1 | -3.49
66 | COc1ccc(S(=O)(=O)N(C)C)cc1NC(=O)COC(=O)c1nc2nccc(C)n2n1 | 9.68
67 | CCN(CC(=O)Nc1ccc(OC)c(OC)c1)CC(=O)Nc1ccccc1C(F)(F)F | -0.147
68 | O=C(c1ccc(-n2cncn2)c([N+](=O)[O-])c1)N1CCN(S(=O)(=O)c2ccccc2Br)CC1 | -70.3
69 | COc1ccc(CNCCc2ccc3c(c2)OCO3)c(OC)c1OC.O=C(O)C(=O)O | -29.9

Row | Structure (SMILES) | hERG current change (%, negative = inhibition) at 10uM [%]
70 | COc1ccccc1C(=O)NCCOc1ccc(C)c(C)c1 | 18.5
71 | CC(C)CCn1nnnc1CN1CCN(C(=O)c2ccco2)CC1.Cl | 16.8
72 | CCOc1ccc(CNCCc2ccc(S(N)(=O)=O)cc2)cc1.Cl | -70.1
73 | Clc1ccc(OCCN2CCN(c3ncnc4sccc34)CC2)cc1 | -81.2
74 | C/C(=N\OCc1ccccc1C#N)c1cc2ccccc2o1 | 0.146
75 | Nc1ccc2c(c1)C(=O)Cc1ccccc1S2 | 9.05
76 | O=c1oc2cccnc2n1CCS(=O)(=O)c1ccc(F)cc1 | 9.29
77 | CCCN(CCC)CCCNC(=O)c1ccc2c(Cl)c3c(nc2c1)CCC3 | -29.1
78 | COc1cc(C(=O)Nc2ccc(S(=O)(=O)N3CCc4ccccc43)cc2)cc(OC)c1OC | -4.14
79 | CCN1C(=O)[C@H]2[C@@H](c3ccc(Cl)cc3)N3C(=O)CN(CCOC)C(=O)[C@@]3(C)[C@H]2C1=O | 3.18
80 | Cc1cccc(OCC(=O)N(Cc2ccccc2)c2c(N)n(Cc3ccccc3)c(=O)[nH]c2=O)c1 | -11.2
81 | COc1ccc(CNC(=O)CCS(=O)(=O)c2ccc(Br)cc2)cc1 | 7.33
82 | Cc1ccc(-c2nnc(N(C)C(=O)C3CCCO3)s2)cn1 (stereo not drawn) | 6.74
83 | CCOc1ccc(NC(=O)CN2CCCC2c2cccs2)cc1S(=O)(=O)N1CCCCC1 (stereo not drawn) | -11.8
84 | CCCCc1cn([C@@H](CCCCN)C(=O)N2CCNCC2)nn1.Cl | 18.8
85 | CCCOc1ccc(-c2c(C(=O)N/N=C/c3ccccc3OCC)nnn2-c2nonc2N)cc1 | 22.7
86 | CCC[N+]12CCC(CC1)C(C(O)(c1ccccc1)c1ccccc1)C2.[Br-] (stereo not drawn) | -0.95
87 | O=C(Nc1ccc(O)cc1)C1CCCN1S(=O)(=O)c1ccc(F)cc1 (stereo not drawn) | -1.44
88 | Cl.O=C(c1ccco1)N1CCN(Cc2nnnn2CC2CCCO2)CC1 (stereo not drawn) | -3.16
89 | COc1ccc(NC2CC(=O)NC2=O)cc1 (stereo not drawn) | 5.24
90 | O=C(Nc1cc(C(F)(F)F)ccc1Cl)C(NCc1ccccc1)c1ccccc1 (stereo not drawn) | 2.13
